The values that follow come from PubChem BioAssay.

Active and inactive are the calls of the source.

The nature of assay [1]: small molecules captured by biotinylated probe aFSTL3 – biochemical, small-molecule microarray, fluorescence 635/667, stem cell growth factor project, primary screen (AID 1064).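 Further: measures binding of the biotinylated anti-FSTL3 antibody to printed compounds.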 Particulars: higher = more signal.
Assay [2] can be described thus: binders from COS7 lysate, DM2A8 probe, primary screen, torsin A project, cell lysate, small-molecule microarray, fluorescence 635/667 (AID 1065). To be noted: higher = more signal, COS7 lysate expressing mutant human TOR1A.
A short description of assay [3]: small molecules captured by biotinylated probe aFGF2 – biochemical, small-molecule microarray, fluorescence 635/667, stem cell growth factor project, primary screen (AID 1067).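 Further: measures binding of biotinylated aFGF2 protein to printed compounds on slides; z-score merges feature fluorescence and signal-to-noise across triplicate slides.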 Particulars: higher = more signal.
Assay [4] can be described thus: small molecules captured by biotinylated probe aFGF10 – biochemical, small-molecule microarray, fluorescence 635/667, stem cell growth factor project, primary screen (AID 1071).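 Further: score merges 667 nm spot intensity and signal to noise from triplicate slides.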 Particulars: higher = more signal.
For assay [5], the target named is Neurogenic locus notch homolog protein 2 (Homo sapiens) (UniProt Q04721). The experiment in a line: small molecules binding Notch2 protein – biochemical, small-molecule microarray, 635 nm fluorescence, stem cell growth factors, primary screen (AID 1073). Particulars: higher = more signal.
Neurogenic locus notch homolog protein 2 (Homo sapiens), sequence (Q04721 whole entry, looked up, canonical isoform): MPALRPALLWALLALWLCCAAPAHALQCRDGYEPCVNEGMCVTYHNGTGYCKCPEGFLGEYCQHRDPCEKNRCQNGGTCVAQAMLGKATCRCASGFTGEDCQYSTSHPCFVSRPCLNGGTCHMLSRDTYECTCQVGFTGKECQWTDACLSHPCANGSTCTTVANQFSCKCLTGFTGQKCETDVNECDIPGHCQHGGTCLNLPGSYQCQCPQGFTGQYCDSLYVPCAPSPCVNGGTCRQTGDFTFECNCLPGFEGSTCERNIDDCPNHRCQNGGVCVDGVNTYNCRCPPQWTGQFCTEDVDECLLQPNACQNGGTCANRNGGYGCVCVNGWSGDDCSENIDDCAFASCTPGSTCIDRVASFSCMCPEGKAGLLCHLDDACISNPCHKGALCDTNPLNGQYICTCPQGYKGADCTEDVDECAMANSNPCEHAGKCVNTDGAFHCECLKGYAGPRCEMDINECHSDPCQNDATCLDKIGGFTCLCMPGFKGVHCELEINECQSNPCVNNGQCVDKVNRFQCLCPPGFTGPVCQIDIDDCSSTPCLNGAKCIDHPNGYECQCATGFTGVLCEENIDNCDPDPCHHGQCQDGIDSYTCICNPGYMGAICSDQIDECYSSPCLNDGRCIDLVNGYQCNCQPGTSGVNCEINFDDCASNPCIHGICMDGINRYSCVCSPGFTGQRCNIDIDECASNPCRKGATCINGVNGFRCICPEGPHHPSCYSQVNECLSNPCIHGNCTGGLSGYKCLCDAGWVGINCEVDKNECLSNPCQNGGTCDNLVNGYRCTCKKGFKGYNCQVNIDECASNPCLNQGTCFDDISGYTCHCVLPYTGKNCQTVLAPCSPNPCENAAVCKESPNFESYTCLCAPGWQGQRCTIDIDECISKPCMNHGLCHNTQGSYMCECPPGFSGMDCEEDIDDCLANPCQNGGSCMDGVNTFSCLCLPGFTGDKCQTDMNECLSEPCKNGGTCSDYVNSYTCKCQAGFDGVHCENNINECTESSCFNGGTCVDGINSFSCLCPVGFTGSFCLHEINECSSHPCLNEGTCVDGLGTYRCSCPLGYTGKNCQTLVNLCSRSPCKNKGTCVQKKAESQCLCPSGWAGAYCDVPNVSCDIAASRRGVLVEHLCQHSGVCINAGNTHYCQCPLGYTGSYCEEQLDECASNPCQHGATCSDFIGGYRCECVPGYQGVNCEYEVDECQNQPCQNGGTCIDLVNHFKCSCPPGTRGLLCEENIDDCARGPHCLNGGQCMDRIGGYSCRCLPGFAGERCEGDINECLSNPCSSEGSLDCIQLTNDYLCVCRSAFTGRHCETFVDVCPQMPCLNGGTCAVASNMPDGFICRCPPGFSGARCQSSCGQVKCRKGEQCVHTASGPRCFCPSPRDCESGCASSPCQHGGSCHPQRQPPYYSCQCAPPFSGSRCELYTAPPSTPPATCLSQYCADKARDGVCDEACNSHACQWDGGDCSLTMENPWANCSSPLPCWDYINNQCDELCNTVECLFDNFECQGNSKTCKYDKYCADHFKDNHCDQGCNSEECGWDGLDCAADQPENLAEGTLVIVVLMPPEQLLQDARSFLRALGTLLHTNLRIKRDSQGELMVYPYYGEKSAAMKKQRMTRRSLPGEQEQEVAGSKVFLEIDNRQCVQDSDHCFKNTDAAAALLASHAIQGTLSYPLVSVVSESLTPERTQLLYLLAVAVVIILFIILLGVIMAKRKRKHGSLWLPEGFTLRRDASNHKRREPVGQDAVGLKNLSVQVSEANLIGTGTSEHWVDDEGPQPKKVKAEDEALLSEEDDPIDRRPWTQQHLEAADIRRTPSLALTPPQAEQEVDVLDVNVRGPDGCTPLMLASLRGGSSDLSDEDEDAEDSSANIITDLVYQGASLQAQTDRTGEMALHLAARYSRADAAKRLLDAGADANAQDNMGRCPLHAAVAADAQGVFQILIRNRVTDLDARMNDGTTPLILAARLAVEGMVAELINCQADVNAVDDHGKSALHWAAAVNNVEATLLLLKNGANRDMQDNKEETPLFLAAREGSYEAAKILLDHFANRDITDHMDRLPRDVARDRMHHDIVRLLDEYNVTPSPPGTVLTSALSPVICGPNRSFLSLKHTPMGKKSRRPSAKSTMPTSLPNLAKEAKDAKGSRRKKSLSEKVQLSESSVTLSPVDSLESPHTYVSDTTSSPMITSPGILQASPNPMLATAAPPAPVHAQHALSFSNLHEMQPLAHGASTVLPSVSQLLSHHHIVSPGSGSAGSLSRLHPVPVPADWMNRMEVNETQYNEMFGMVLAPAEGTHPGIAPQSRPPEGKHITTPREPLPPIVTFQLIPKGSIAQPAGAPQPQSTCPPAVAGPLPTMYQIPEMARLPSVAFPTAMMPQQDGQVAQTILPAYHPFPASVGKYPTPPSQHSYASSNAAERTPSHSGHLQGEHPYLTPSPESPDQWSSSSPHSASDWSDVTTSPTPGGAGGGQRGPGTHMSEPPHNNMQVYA
The target in assay [6] is Pro-neuregulin-1, membrane-bound isoform (Homo sapiens) (UniProt Q02297). The experiment in a line: small molecules binding neuregulin-1 protein – biochemical, small-molecule microarray, fluorescence 635/667, psychiatric disease protein project, primary screen (AID 1075).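 Further: score combines 667 nm spot fluorescence with signal to noise.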 To be noted: NRG1 binding, 635 nm fluorescence, higher = more signal.
Assay [7] relates to Neuregulin-1 EGF-like domain. The experiment in a line: small molecules binding NRG1 EGF domain – biochemical, small-molecule microarray, 635 nm fluorescence, primary screen (AID 1081).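 Further: binding of the protein to compounds printed on small-molecule microarray slides.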 Particulars: higher = more signal.
The nature of assay [8]: FRG1 expression reporter modulators in myotubes – cell-based, C2C12 myotubes, firefly/Renilla luciferase, luminescence, FRG1 inhibition for FSHD, primary screen (AID 1084). To be noted: FRG1 promoter luciferase, higher = more signal, called active from +8 up or from −8 down.
The nature of assay [9]: small molecules captured by biotinylated probe aFST – biochemical, small-molecule microarray, fluorescence 635/667, stem cell growth factor project, primary screen (AID 1086).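 Further: score merges 667 nm fluorescence with signal-to-noise of each printed compound spot.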 To be noted: higher = more signal.
Assay [10] in a line: binders of probe aHhip on microarray, primary screen, stem cell growth factor project, biochemical, small-molecule microarray, fluorescence 635/667 (AID 1087).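 Further: score merges spot fluorescence at 667nm with spot signal to noise ratio.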 To be noted: higher = more signal.
For assay [11], the system named is PRMT1 (protein arginine N-methyltransferase 1). Description: small molecules binding arginine methyltransferase PRMT1 – biochemical, small-molecule microarray, 635 nm fluorescence, primary screen (AID 1088).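 Further: binding of Prmt1 protein to compounds spotted on small-molecule microarray slides.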 To be noted: higher = more signal.
Assay [12] can be described thus: growth effects on S. cerevisiae YJM789 – YJM789 clinical isolate, OD600, 24 h, basal, primary screen (AID 1089).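 Further: growth of clinical yeast isolate S. cerevisiae YJM 789 seeded 1000 cells per well; test concentration not given here.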 Particulars: higher = more signal, called active from +8 up or from −8 down.
Assay [13] can be described thus: S. pombe growth modifiers, basal conditions – strain 972, OD600, 24 h, no modulator, primary screen (AID 1090).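 Further: basal condition with compound alone and no growth modifier present; test concentration not given here.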 To be noted: S. pombe 972 growth, higher = more signal, called active from +8 up or from −8 down.
A short description of assay [14]: budding yeast growth modifiers under rapamycin – strain BY4716, OD600, 96 h, primary screen (AID 1091). Further: test concentration not given here. Particulars: S. cerevisiae BY4716 + rapamycin, higher = more signal, called active from +8 up or from −8 down.
In assay [15] the target is Torsin-1A-interacting protein 2 (Homo sapiens) (UniProt Q8NFQ8). The experiment in a line: small molecules binding lysate-expressed LULL1 – cell lysate, human LULL1 lysate, 635/667 nm fluorescence, primary screen (AID 1092).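 Further: probe is lysate of COS7 cells overexpressing human LULL1; score merges per-feature 667 nm fluorescence with signal-to-noise.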 To be noted: small-molecule microarray, hLULL1 lysate binding, 635 nm fluorescence; higher = more signal.
The nature of assay [16]: optical density change of DRC41 E. coli – strain DRC41, OD650, 24 h, E. coli filamentation project, primary screen (AID 1093).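 Further: MC1000 strain lacking acrAB efflux and sulA so SOS filamentation is blocked; test concentration not given here.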 Particulars: E. coli DRC41 growth, higher = more signal, called active from +8 up or from −8 down.
Assay [17] is described as follows: probe aLefty2 binding to arrayed compounds – biochemical, biotinylated probe, 635/667 nm fluorescence, primary screen (AID 1094).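 Further: score merges spot fluorescence near 667 nm with spot signal-to-noise ratio.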 Particulars: small-molecule microarray, higher = more signal.
Assay [18] deals with Noggin (protein binding on small-molecule microarray). Description: small molecules binding Noggin protein – biochemical, 635/667 nm fluorescence, primary screen (AID 1095).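 Further: score merges 667 nm feature fluorescence with signal to noise over triplicate slides.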 Particulars: 635 nm fluorescence, higher = more signal.
The target in assay [19] is Neurogenic locus notch homolog protein 3 (Homo sapiens) (UniProt Q9UM47). The experiment in a line: small molecules binding NOTCH3 protein – biochemical, 635/667 nm fluorescence, primary screen (AID 1096). To be noted: small-molecule microarray, 635 nm fluorescence, higher = more signal.
Neurogenic locus notch homolog protein 3 (Homo sapiens), sequence (Q9UM47 whole entry, looked up): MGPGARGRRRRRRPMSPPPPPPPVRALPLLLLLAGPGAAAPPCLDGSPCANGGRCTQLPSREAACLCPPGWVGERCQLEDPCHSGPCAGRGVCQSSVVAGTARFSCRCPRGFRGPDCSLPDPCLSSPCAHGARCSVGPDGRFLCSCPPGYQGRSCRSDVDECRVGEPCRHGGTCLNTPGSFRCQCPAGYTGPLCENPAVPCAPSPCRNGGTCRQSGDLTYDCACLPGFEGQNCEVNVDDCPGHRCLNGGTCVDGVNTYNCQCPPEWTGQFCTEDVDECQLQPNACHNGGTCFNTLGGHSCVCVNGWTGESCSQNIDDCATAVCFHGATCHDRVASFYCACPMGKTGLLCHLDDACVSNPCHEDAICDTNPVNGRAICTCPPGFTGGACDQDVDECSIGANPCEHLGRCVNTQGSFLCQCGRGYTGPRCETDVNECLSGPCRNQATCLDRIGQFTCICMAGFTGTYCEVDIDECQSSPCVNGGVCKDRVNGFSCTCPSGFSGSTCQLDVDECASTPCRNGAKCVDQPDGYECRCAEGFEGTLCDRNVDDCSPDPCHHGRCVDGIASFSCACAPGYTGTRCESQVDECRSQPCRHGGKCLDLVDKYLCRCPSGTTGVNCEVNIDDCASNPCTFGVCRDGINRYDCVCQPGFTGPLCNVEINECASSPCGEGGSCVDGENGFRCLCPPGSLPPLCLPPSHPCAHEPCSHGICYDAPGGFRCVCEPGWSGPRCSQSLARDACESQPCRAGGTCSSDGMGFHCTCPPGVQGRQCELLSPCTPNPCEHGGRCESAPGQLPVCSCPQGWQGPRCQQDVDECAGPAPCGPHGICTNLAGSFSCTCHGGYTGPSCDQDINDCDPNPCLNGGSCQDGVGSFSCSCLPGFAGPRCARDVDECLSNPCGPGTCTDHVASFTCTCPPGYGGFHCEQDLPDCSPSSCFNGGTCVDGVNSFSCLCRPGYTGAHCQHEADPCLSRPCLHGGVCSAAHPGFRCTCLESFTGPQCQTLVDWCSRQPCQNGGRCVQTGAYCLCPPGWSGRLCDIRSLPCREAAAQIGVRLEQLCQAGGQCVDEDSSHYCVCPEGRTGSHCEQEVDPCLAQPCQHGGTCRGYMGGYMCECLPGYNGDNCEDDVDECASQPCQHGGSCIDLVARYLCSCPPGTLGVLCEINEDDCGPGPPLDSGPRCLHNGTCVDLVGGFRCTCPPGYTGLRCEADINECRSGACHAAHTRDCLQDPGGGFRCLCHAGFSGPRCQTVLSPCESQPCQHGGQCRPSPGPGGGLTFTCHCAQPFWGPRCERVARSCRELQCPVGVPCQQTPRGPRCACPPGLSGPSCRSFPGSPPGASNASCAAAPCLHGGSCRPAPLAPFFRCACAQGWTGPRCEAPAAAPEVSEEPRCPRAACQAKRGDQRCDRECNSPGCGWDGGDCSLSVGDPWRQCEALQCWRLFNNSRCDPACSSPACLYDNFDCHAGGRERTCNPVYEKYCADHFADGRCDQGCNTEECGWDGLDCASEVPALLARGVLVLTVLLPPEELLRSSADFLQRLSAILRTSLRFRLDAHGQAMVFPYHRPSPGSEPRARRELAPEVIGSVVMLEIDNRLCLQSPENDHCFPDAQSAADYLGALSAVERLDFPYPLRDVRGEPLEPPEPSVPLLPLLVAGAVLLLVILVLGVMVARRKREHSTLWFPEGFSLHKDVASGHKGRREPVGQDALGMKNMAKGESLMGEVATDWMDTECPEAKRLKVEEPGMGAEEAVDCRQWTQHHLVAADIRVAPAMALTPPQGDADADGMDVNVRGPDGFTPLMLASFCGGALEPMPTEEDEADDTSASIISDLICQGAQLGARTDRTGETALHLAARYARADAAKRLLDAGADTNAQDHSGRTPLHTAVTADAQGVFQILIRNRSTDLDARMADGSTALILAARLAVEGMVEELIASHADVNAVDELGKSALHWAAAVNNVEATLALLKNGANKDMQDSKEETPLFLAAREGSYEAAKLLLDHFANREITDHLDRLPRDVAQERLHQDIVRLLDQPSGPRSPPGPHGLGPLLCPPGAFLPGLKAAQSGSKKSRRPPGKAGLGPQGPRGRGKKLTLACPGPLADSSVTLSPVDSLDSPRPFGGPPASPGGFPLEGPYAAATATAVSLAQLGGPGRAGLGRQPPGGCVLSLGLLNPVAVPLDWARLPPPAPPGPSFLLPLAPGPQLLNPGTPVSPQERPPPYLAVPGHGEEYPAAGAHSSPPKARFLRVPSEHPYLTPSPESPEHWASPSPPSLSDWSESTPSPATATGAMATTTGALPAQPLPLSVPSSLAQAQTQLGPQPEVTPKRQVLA
Assay [20] can be described thus: probe aEGFR binding to arrayed compounds – biochemical, biotinylated probe, 635/667 nm fluorescence, primary screen (AID 1097).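 Further: probe is a biotinylated anti-EGFR antibody binding compounds printed on slides; score combines fluorescence near 667 nm and signal to noise of each spot.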 Particulars: small-molecule microarray, higher = more signal.

Turning to `COc1cc(Br)cc(C(O)C2C=CC3C(=O)N(C)C(=O)C3N2N2CCCCC2)c1OC` (stereo not given), the composite z-score was 0.0974 in [1]; -1.02 in [2]; -0.053 in assay [3]; -0.207 in assay [4]; 0.224 in assay [5]; 0.818 in [6]. For the same molecule, the composite z-score in [7] is 1.31; in [9], 0.347; in assay [10] it was 0.0677; in [11] it was -0.962; in assay [15], 1.49; in [17], 0.118. The composite z-score in assay [18] is -1.27; in assay [19] it was -0.702; in [20], 0.0122. The z-score in assay [8] is 0.876 (inactive); in assay [12], 0.733 (inactive); in assay [13], 1.13 (inactive); in assay [14], 1.73 (inactive); in assay [16] it was -1.54 (inactive).

For the molecule `COc1cc2c(cc1OC)CN(C(=O)[C@@H]1[C@H]3C(=O)O[C@H](c4ccccc4)[C@H](c4ccccc4)N3[C@H](c3ccc(O)cc3)[C@@]13C(=O)Nc1ccccc13)CC2`, the composite z-score in assay [1] is 0.113; in [2], 0.797; in [3] it was -0.0614; in assay [4] it was 0.257; in assay [5], 0.171; in [6], 1.03. Also, the composite z-score was 1.16 in assay [7]; 0.0729 in assay [9]; 0.0854 in assay [10]; 1.35 in assay [11]; 3.04 in [15]; -0.115 in assay [17]. The figures for the composite z-score in [18], in assay [19] and in [20] were 0.497, 0.347 and -0.115, respectively. Moreover, the z-score in assay [8] was 0.421 (inactive); in assay [12], 0.27 (inactive); in assay [13], -0.0755 (inactive); in [14], 0.637 (inactive); in assay [16], 3.03 (inactive).

Regarding `CCCC[C@@H]1C[C@H]1[C@@H](NC(=O)c1ccccc1)c1ccc(C(=O)OC)cc1`, the composite z-score is 1.37 in assay [1]; -0.0965 in assay [2]; -0.0273 in assay [3]; -0.282 in assay [4]; -0.547 in assay [5]; -0.273 in assay [6]. Further, the composite z-score in [7] was -0.544; in assay [9], -0.303; in [10], 0.35; in [11], -0.406; in [15] it was 0.0062; in assay [17], 0.285. The figures for the composite z-score in assay [18], in assay [19] and in assay [20] were 0.894, -0.544 and -0.224, respectively. Also, the z-score is 0.191 (inactive) in assay [8]; -1.24 (inactive) in [12]; -11.2 (active) in [13]; -2.61 (inactive) in assay [14]; -1.13 (inactive) in assay [16].

Regarding `CCc1cccc(NC(=O)O[C@H]2[C@H](OC(=O)Nc3ccccc3-c3ccccc3)[C@@H](OC(=O)Nc3ccccc3-c3ccccc3)[C@@H](OC)O[C@@H]2CO)c1`, the composite z-score in [1] was -0.283; in [2], 0.79; in assay [3], 0.14; in assay [4], 0.806; in [5] it was 1.6; in assay [6] it was 1.88. Moreover, the composite z-score in assay [7] was 1.27; in assay [9], 1.32; in assay [10] it was -0.104; in assay [11] it was 1.53; in assay [15], 3.43; in [17], 0.126. In addition, the composite z-score in assay [18] was 0.666; in assay [19], 1.07; in [20], 0.0506. The z-score in [8] is 1.38 (inactive); in assay [12], 0.182 (inactive); in [13], 1.42 (inactive); in assay [14], -2.51 (inactive); in assay [16] it was -1.31 (inactive).

For the molecule `COc1cc2c(cc1O)C(C1CC1)N(Cc1sc3ccccc3c1Cl)CC2` (stereo not given), the composite z-score is 0.0766 in assay [1]; 0.602 in [2]; -0.135 in assay [3]; 0.0173 in assay [4]; 0.182 in assay [5]; -0.214 in assay [6]. The composite z-score in assay [7] was 1.23; in [9], -0.145; in [10] it was -0.0994; in assay [11], 0.641; in assay [15], 3.15; in [17], -0.0468. Besides, the values for the composite z-score in [18], in [19] and in [20] were -0.181, 0.579 and -0.149, respectively. The z-score in [8] is 0.566 (inactive); in [12], -26 (active); in [13] it was -20 (active); in [14] it was -1.46 (inactive); in assay [16], -0.587 (inactive).

As to `COCCOC(=O)N1C(=O)[C@@]2(c3cc(C#Cc4ccc(OC)cc4)ccc31)[C@H](c1ccccc1OCCO)N1[C@H](c3ccccc3)[C@H](c3ccccc3)OC(=O)[C@H]1[C@@H]2C(=O)NC[C@H](O)c1ccccc1`, the composite z-score was -0.532 in assay [1]; 0.579 in assay [2]; -0.0744 in [3]; 0.514 in assay [4]; 1.09 in [5]; 1.12 in [6]. Also, the composite z-score in [7] was 1.3; in assay [9], 0.499; in assay [10], -0.0346; in assay [11], 1.53; in [15] it was 2.86; in assay [17], -0.0304. Besides, the composite z-score in [18] is 1.17; in [19], 1.04; in assay [20], -0.0267. In addition, the z-score was 0.19 (inactive) in assay [8]; 2.89 (inactive) in assay [12]; 2.09 (inactive) in assay [13]; 7.27 (inactive) in [14]; -0.0186 (inactive) in assay [16].

With `C=CCC(OC(C)=O)[C@@H]1[C@@H](N(Cc2ccc(-c3cccc(C(F)(F)F)c3)o2)C(=O)c2ccc(C)cc2)c2cc(OCCCO)ccc2N1C(=O)Cc1ccc2ccccc2c1` (stereo not given in full), the composite z-score was 0.0498 in [1]; -0.752 in assay [2]; -0.102 in assay [3]; 0.205 in assay [4]; -0.564 in assay [5]; -0.326 in assay [6]. Moreover, the composite z-score in assay [7] is -0.513; in assay [9], 0.0714; in assay [10], -0.134; in assay [11], 0.0457; in assay [15], -0.0958; in [17], -0.0674. Also, the composite z-score in assay [18] was -0.408; in [19] it was -0.624; in assay [20], -0.108. The z-score was -0.201 (inactive) in assay [8]; 0.677 (inactive) in assay [12]; -0.0286 (inactive) in [13]; 0.303 (inactive) in assay [14]; 1.6 (inactive) in assay [16].

Regarding `CC(C)C(=C=CC[C@@H](O)c1ccc(OCCO)cc1)C[C@@H](O)c1ccccn1`, the composite z-score is -0.149 in assay [1]; 0.651 in assay [2]; 0.0297 in [3]; 1.19 in [4]; 0.344 in assay [5]; -0.272 in assay [6]. The composite z-score in assay [7] was 0.826; in assay [9], -0.0267; in [10], -0.166; in assay [11], 1.19; in assay [15], -0.27; in assay [17] it was -0.235. In addition, the composite z-score in assay [18] is 1.08; in [19], 0.813; in [20], -0.133. Besides, the z-score is 0.463 (inactive) in assay [8]; -1 (inactive) in assay [12]; -0.141 (inactive) in assay [13]; -0.347 (inactive) in [14]; -0.162 (inactive) in [16].

As for `C=CCOC(=O)[C@H]1[C@@H]2C(=O)O[C@@H](c3ccccc3)[C@@H](c3ccccc3)N2[C@@H](c2ccc(OCCOC(=O)[C@H]3C[C@H]4C(=O)N[C@@H](CCCC[N+](C)(C)C)C(=O)N4[C@H]3c3ccc(O)cc3)cc2)[C@]12C(=O)Nc1ccc(I)cc12`, the composite z-score in assay [1] is -0.301; in assay [2] it was 1.33; in assay [3] it was -0.0904; in assay [4], -0.333; in [5], -0.295; in assay [6], 2.05. Further, the composite z-score is 0.595 in [7]; -0.333 in assay [9]; 0.6 in assay [10]; 1.36 in [11]; 1.14 in [15]; 0.331 in assay [17]. Besides, the composite z-score worked out at 0.733 in assay [18], 0.209 in [19] and 0.0304 in assay [20]. For the same molecule, the z-score in assay [8] was 2.93 (inactive); in assay [12], 0.318 (inactive); in assay [13] it was -0.503 (inactive); in assay [14], 0.467 (inactive); in [16], -0.173 (inactive).
